Laboratory results taken from paper PMC4336329 (PLoS ONE, 2015).
In all, about 310,000 compounds went through this assay and about 14,000 (4.5%) showed an effect of 50% or more. Effects have a minus sign here. The sample holds strong results, similar compounds and a random draw of the others, so the mix is not that of the screen.

biological target: human ether-à-go-go-related gene (hERG) potassium channel (human, UniProt Q12809); test: primary screen, population patch clamp on CHO cells stably expressing hERG; higher = less effect of the substance
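Note: peak tail current of the secondary pulse compared with the same well before compound.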

human ether-à-go-go-related gene (hERG) potassium channel, sequence (Q12809 whole entry, looked up): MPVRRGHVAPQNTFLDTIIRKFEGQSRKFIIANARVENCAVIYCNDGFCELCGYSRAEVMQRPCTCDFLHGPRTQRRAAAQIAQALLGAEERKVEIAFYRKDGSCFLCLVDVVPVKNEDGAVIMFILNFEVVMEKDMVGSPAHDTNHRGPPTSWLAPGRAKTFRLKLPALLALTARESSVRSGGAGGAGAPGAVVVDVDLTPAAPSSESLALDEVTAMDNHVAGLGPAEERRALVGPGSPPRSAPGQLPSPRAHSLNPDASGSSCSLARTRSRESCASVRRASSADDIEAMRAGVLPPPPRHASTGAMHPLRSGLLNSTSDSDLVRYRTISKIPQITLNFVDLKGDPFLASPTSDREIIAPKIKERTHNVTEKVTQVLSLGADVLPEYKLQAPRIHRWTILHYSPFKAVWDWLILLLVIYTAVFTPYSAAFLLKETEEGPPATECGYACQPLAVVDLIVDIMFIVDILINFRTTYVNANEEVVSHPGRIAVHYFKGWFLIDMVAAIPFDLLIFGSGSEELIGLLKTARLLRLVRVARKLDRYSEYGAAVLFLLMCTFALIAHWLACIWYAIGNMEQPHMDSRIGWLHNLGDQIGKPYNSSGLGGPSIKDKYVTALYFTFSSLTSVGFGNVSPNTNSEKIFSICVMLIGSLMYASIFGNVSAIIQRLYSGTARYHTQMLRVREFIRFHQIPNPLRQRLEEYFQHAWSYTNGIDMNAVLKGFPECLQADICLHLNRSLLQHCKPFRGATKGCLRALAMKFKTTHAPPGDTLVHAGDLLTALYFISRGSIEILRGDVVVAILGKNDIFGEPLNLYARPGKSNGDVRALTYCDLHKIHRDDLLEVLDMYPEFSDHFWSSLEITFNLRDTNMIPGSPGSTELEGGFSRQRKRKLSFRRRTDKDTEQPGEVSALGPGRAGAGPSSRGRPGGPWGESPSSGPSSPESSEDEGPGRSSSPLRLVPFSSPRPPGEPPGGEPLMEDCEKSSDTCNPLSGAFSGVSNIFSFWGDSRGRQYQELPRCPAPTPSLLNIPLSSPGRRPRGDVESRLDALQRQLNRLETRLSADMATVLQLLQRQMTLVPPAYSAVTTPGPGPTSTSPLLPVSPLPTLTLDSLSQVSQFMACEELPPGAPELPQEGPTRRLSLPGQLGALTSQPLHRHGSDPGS

SMILES	hERG current change (%, negative = inhibition) at 10uM [%]
COc1ccc2cc(C(C)=O)c(=O)oc2c1	-11.4
O=[N+]([O-])c1cc(CN2CCCC2)ccc1Sc1ccc(Cl)cc1	-93.8
COc1ccc(OC)c(N(CC(=O)Nc2ccc3c(c2)OCCO3)S(C)(=O)=O)c1	9.64
Br.CCCCn1c(=N)n(CC(=O)c2ccc(Br)s2)c2ccccc21	-52.8
CC1(C)CC(=O)C2=C(C1)N(c1ccccc1)C(=O)CC2c1ccsc1 (stereo not drawn)	-14.4
CCCCNC(=O)c1cn(CC)c2cc(N3CCN(C(=O)c4ccco4)CC3)c(F)cc2c1=O	-33.8
Cc1cc(Nc2ccc(Cl)cc2)n2nnnc2n1	7.83
Cc1ccc(-c2nnc3c4ccccc4c(C)nn23)cc1S(=O)(=O)N1CCN(CCO)CC1	-32.9
COC(=O)c1cccc(NC(=O)Cn2nnc3ccccc32)c1	0.234
CS(=O)(=O)c1ccccc1-c1nnc(NC(=O)COc2ccc(Cl)cc2)o1	-6.82
COc1ccc(CN2CCN(C(=O)C3CCC(CNS(=O)(=O)c4ccc(C)cc4)CC3)CC2)c(OC)c1OC (stereo not drawn)	-27.5
COc1ccc(NC(=O)CCCCCN2C(=O)CCC2=O)cc1Cl	-2.22
Cc1ccc(Cl)cc1S(=O)(=O)N1CCC(C(=O)NC2CCN(Cc3ccccc3)CC2)CC1	-71.5
CCOc1ccc(NC(=S)NCCCN2CCN(C3CCCCC3)CC2)cc1	-47.2
O=C(Cc1c(F)cccc1Cl)Nc1cc(S(=O)(=O)N2CCCCC2)ccc1N1CCOCC1	-52.2
COc1ccccc1N(C)S(=O)(=O)c1ccc(C(=O)Nc2ccncc2)cc1	-28.6
CC(C)n1c(=N)c(C(=O)NCCc2ccccc2)cc2c(=O)n3ccccc3nc21	-75.1
c1coc(-c2cc(C3CCNCC3)[nH]n2)c1	15.5
O=C(Nc1cccnc1)c1cc2c(s1)-c1ccccc1OC2	-2.06
Cc1ccc(S(=O)(=O)N2CCCCC2)cc1NC(=O)CSc1nncn1-c1ccccc1	-35.2
COc1ccccc1C(CNC(=O)CSc1ccc2ccccc2c1)N(C)C (stereo not drawn)	-34.9
O=c1[nH]nc(Cc2ccc([N+](=O)[O-])cc2)c2ccccc12	-70.2
O=C(c1ccccc1)c1ccc(NCCCn2ccnc2)c([N+](=O)[O-])c1	-81.3
C=C(C)CN1CCN(S(=O)(=O)c2ccc(C)c(N(C)S(=O)(=O)c3ccc(C)cc3)c2C)CC1	-2.33

SMILES	hERG current change (%, negative = inhibition) at 10uM [%]
CN(C1CCCCC1)S(=O)(=O)c1ccccc1	-7.01
Cc1ccc2oc(=O)c3cc(C(=O)NCCCN4CCc5ccccc5C4)sc3c2c1	-6.63
O=S(=O)(Cc1ccccc1)NCC1CCCN(Cc2cccc3nonc23)C1 (stereo not drawn)	-12.2
CC1(C)Cc2c(c(N3CCCC3)nc3sc4c(N5CCNCC5)ncnc4c23)CO1	-35.2
CN(C)CCNC(=O)c1cc(Br)ccc1Cl	3.14
O=C1CCC(C(=O)N2CCCC(C(=O)c3ccc4ccccc4c3)C2)=NN1 (stereo not drawn)	-8.31
CC(=O)c1cccc(CN2CCN(CCC(C)C)C(CCO)C2)c1 (stereo not drawn)	-29
COCCNC(=O)c1cccc(OC2CCN(Cc3ccc(F)c(OC)c3)CC2)c1	-16.2
CCN1CCCC1CNC(=O)c1csc2c1CCCC2 (stereo not drawn)	-38.9
CCn1cc(C(=O)N2CCN(Cc3ccc4c(c3)OCO4)CC2)c(=O)c2ccc(C)nc21	-1.84
Cc1ccc(C(O)Cn2nc(C)cc2C)cc1 (stereo not drawn)	13.7
CCc1ccc(NC(=S)N(Cc2cccnc2)Cc2ccco2)cc1	-17.2
O=C(NCCN1CCc2ccccc2C1)C1CCN(S(=O)(=O)N2CCCCC2)CC1	-53.8
Cc1ccc(CN2CCN(Cc3cccn3-c3nccs3)CC2CCO)cc1 (stereo not drawn)	-77.3
O=C(NCc1ccco1)/C(=C/c1ccco1)NC(=O)c1ccccc1	4.34
CCCOc1ccc(C(C)=O)cc1CN1CCOCC1.Cl	2.99
CCc1ccc(N(CC)c2ncnc3nc[nH]c23)cc1	-4.89
c1ccc(C(c2ccccc2)N2CCN(c3ccc4ccccc4n3)CC2)cc1	-3.18
COCCn1cnnc1SCC(=O)Nc1cccc(S(=O)(=O)N2CCCCC2)c1	-17.8
Cc1noc(C)c1S(=O)(=O)N1CCN(c2ccc(Cl)cc2)CC1	-6.26
CCCOc1ccc(N2C(=O)CC(NCc3ccncc3)C2=O)cc1 (stereo not drawn)	-11.6
O=C(c1ccco1)N1CCN=C1SCc1cccc(F)c1	-6.98
CC(C)Cn1c(N)c(C(=O)COC(=O)CCNS(=O)(=O)c2ccccc2)c(=O)n(C)c1=O	-48.4
O=C(C1CCC1)N1CCN(c2ccc(Cl)cc2)CC1	-5.33

SMILES	hERG current change (%, negative = inhibition) at 10uM [%]
CC(NC(=O)c1ccccc1)c1nnc(SCc2nc3ccccc3c(=O)[nH]2)n1C (stereo not drawn)	14
COc1cccc(C(=O)N2CCCC(CCC(=O)NCc3ccc(F)c(F)c3)C2)c1 (stereo not drawn)	-17.5
COc1ccc(N2CC(C(=O)N3CCN(C)CC3)CC2=O)cc1 (stereo not drawn)	15.4
CN1CCN(c2nc3ccccn3c(=O)c2/C=C(\C#N)S(=O)(=O)c2ccc(Cl)cc2)CC1	-51.9
O=C(CCc1nnc2ccc(N3CCC4(CC3)OCCO4)nn12)Nc1ccc(F)cc1	-40.2
CC1(C)CC(=O)c2sc(N3CCCCC3)nc2C1	-2.83
Cc1cc(OCC(=O)NC2CCS(=O)(=O)C2)c2c3c(c(=O)oc2c1)CCC3 (stereo not drawn)	-3.87
CCOP(=O)(OCC)C(Nc1ccc([N+](=O)[O-])cc1)c1ccc(Cl)cc1 (stereo not drawn)	-76
CCN(CC)CCC(c1ccc2c(c1)OCO2)c1c(OC)cc(OC)c2c(-c3ccccc3)cc(=O)oc12 (stereo not drawn)	-65.4
Cc1ccc(CSCCNC(=O)c2ccc(C)cc2)cc1	19.1
COc1cc(CNCCO)ccc1OCCc1ccccc1	6.61
c1ccc(OCCN2CCN(Cc3nc(-c4ccc5c(c4)OCO5)no3)CC2)cc1	-51.5
O=S(=O)(c1ccc(Cl)cc1)c1nc(-c2ccco2)oc1N1CCOCC1	-55.4
Cc1cccc(NC(=O)c2ccc(NCCc3ccccc3)c([N+](=O)[O-])c2)c1	6.78
CC1(C)CC(=O)C(C=NCC2CCN(C(=O)Nc3ccc(Cl)c(Cl)c3)CC2)=C(O)C1	-23.8
COc1cc(C)c(C(=O)Oc2cc(C)c(C(=O)O)c(O)c2)c(O)c1	11.5
CCS(=O)(=O)N1N=C(c2cccc(NS(C)(=O)=O)c2)CC1c1ccc(C)cc1 (stereo not drawn)	-73.9
CCn1cc(CN2CCC(C(=O)Nc3cccc(-c4cccc(Cl)c4)c3)CC2)cn1	-67.9
Cc1ccccc1CN1C[C@@H]2C[C@@H](c3cn[nH]c3-c3ccc(F)cc3)N3CCC[C@@]23C1=O	-52.2
Cc1ccc(C(=O)C[n+]2cc(-c3ccccc3)n3c2CCCCC3)cc1.[Br-]	-11.3
Cc1cc(C)cc(OC(=O)CCN2C(=O)c3ccccc3C2=O)c1	-3.19
Cc1ccc(C(=O)C[n+]2cc(-c3ccc(C)cc3)n3c2CCCCC3)cc1.[Br-]	-53.1
CCOC(=O)N1CCc2c(sc(NC(=O)CN3CCOCC3)c2C#N)C1	-1.09
Cc1[nH]c(-c2ccc(F)cc2)cc1C(=O)N1CCN(c2ccc(Cl)cc2)CC1	-13.4

SMILES	hERG current change (%, negative = inhibition) at 10uM [%]
CN1CCc2c(n(CC(O)CN3CCN(CCO)CC3)c3ccccc23)C1=O.Cl (stereo not drawn)	2.24
COc1cccc(-c2nn(-c3ccccc3)cc2C(=O)O)c1	1.11
Cc1ccc(NC(=O)Cn2nnc3ccccc32)cc1	12.1
CN(c1ccccc1)S(=O)(=O)c1ccc(C(=O)NCCc2ccc(F)cc2)cc1	-21.1
COc1cc(OC)c(/C=N/n2c(C3CCCCC3)n[nH]c2=S)c(OC)c1	22.6
CCC(C)NCC(O)(c1ccc(Cl)cc1)c1ccc(Cl)cc1 (stereo not drawn)	-37.7
C/C(=N\NC(=O)c1cc(-c2cccnc2)nc2ccccc12)c1ccccc1O	0.355
COc1ccc(C)cc1NC(=O)CSc1ccc(Cl)cc1	11.1
CC(=O)c1ccc(NC(=O)C2=CC(c3ccco3)=NS(=O)(=O)N2C)cc1	-7.75
CCCCOc1ccc(C(=O)N/C(=C/C=C/c2ccccc2)C(=O)N2CCOCC2)cc1	-5.66
CCN(CC)CCCN(C(=O)c1cccc(C)c1)c1nc(-c2ccc(OC)cc2)cs1	-78.2
CCCC(=O)N/C(N)=N/c1nc(C)c2cc(C)ccc2n1	-23.8
O=C(CN1C(=O)NC2(CCCc3ccccc32)C1=O)N1CCc2ccccc2C1 (stereo not drawn)	-17.3
Cc1ccc(-n2nc3ccc(NC(=O)c4ccc5c(c4)OCO5)cc3n2)cc1	7.8
CSc1ccccc1NC(=O)CN(C)C(=O)CCc1c[nH]c2ccccc12	0.0989
CC(C)[C@@H](C(=O)NCC1CCC(C(=O)O)CC1)n1nnc2ccccc2c1=O (stereo partly drawn)	19.1
C=CCn1c(SCC(=O)Nc2cccnc2Cl)nnc1-c1ccc(Cl)cc1	-45.4
Cc1ccc2nc(/C(C#N)=C/c3ccc(O)c(O)c3)[nH]c2c1	7.82
CC1CCCN(C(=O)CSc2nnc(-c3cccnc3)n2C2CCCCC2)C1 (stereo not drawn)	-13.4
CN(CCC#N)C(=O)COC(=O)c1ccccc1OCc1ccccc1Cl	1.72
CSc1nc(SC)c2c3c(oc2n1)COC(C)(C)C3	7.86
